High-throughput results deposited in PubChem by National Center for Advancing Translational Sciences (NCATS).
Hits are enriched below; roughly 7.9% of the tested compounds scored in any of these assays.
LASV entry inh = inhibitors of Lassa virus binding or cell entry | Lassa virus pseudotype entry inhibition, cell reporter | Potency, µM (highest dose often 37.9 µM), for inactives: top-dose activity change, negative = inhibition, most hits filed as inhibitors | hit rate 1.2% among 300,000 | AID 540256; calls by dose curve; tested in HEK293 cells; also: potency is read from the fitted curve at half-maximal effect; nearly all actives have a fitted effect of over 50% in size
HCMV inh = inhibitors of human cytomegalovirus; HFF cells, HCMV-luciferase reporter, 72 h; stronger effect = lower value; activity change, negative = inhibition, % at 57.5 µM; hit rate 4.5% among 410,000; AID 1259415; in the data active = activity change below about -60%; inconclusive = no clear call, values can overlap the other calls; inactive = above about -39%
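Compounds were evaluated in HFFs infected with an HCMV luciferase reporter virus (MOI 1 PFU/cell). Luciferase in lysates collected 72 h post infection served as the replication measure.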
HCV inhibitor = blocks hepatitis C virus. AID 651820. Potency, µM (titrated, usually from 41.8 µM), inactives show at the top dose activity change, negative = inhibition, actives largely listed as inhibitors. hit rate 3.4% among 340,000. Huh7.5.1 HCVcc-Cre infection, luciferase reporter, 44 h; active = well fitted inhibition curve with a large enough effect; inconclusive = small, poorly fitted or top-dose-only effect, or another doubt; inactive = no such curve, though single readings can be large or run the other way; also: potency is read from the fitted curve at half-maximal effect
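After 44 h co-culture of compound, cells and HCVcc-Cre (~0.5 moi), substrate is added for 15 min at room temperature and luciferase measured over 15 sec. Cells were seeded at 1,000/well and pre-cultured 4 h.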
MARV entry inh = inhibitors of Marburg virus binding or cell entry; Marburg virus pseudotyped entry inhibition, cell reporter; hit rate 1.8% among 300,000; Potency, µM (highest dose often 37.8 µM), without a hit: top-dose activity change, negative = inhibition, hits mostly inhibitors; calls by dose curve; tested in HEK293 cells; also: potency is read from the fitted curve at half-maximal effect
FMDV inh = foot and mouth disease virus antiviral activity | FMDV antiviral cell-based qHTS | hit rate 1.2% among 410,000 | Potency, µM (doses to about 57.9 µM), for inactives: top-dose activity change, negative = inhibition, actives largely listed as inhibitors; calls by dose curve; tested in HEK293T cells; also: read-out not given here; potency is read from the fitted curve at half-maximal effect; nearly all actives have a fitted effect of over 45% in size
* marks the source's active call; other numbers are inactive results; ? = inconclusive; . = no result shown; + = active, no number; ! = not confirmed by another sample; [ ] = remark or other dose. % is scaled to controls: 0 for no effect and ±100 for the full control effect.

SMILES	LASV entry inh	HCMV inh	HCV inhibitor	MARV entry inh	FMDV inh
Cc1ccc(C2=NN(C(=O)c3cccs3)C(c3ccccc3O)C2)cc1 (configuration not stated)	-7%[46.1 µM]	-61*	2%	?	13%
CCOC(=O)c1ccc(NC(=O)c2ccccc2)cc1	11%	-21	?	?	.
COC(=O)Nc1[nH]ncc1[N+](=O)[O-]	15%	-6	40%	3%[46.1 µM]	12%
COc1ccc(N2CCC[C@H]2/C=C/C(=O)OC(C)(C)C)cc1	.	7	.	.	.
O=S1(=O)N(Cc2ccccc2)CCCN1Cc1ccc(F)cc1Cl	14%[46.1 µM]	+	.	.	7%
CC(C)Oc1ccc(C(=O)/C(=C\c2cccs2)c2nc3ccccc3o2)cc1	?	-73*	?	?	-26%
CN1CCN(c2ncnc3c2cnn3-c2cccc(Cl)c2)CC1	?	71	.	.	-2%
COc1ccc(-c2nn(-c3ccccc3)cc2CO)cc1OC	-2%	9	?	0%	?
Nc1cc(-c2ccccc2)nc2ccccc12	.	8	.	.	.
CC(C)c1c(C(=O)N/N=C/c2ccccc2OCc2c(F)cccc2Cl)nnn1-c1nonc1N	.	-35	-20%	.	-21%
Cn1ncc(SCc2ccccc2)c(Cl)c1=O	?	-80*	-69%	?	?
COc1cccc(NC(=O)CSC2=Nc3ccccc3C3=NC(CC(=O)NCc4ccc5c(c4)OCO5)C(=O)N23)c1 (configuration not stated)	-3%[46.1 µM]	36	.	.	-19%
Cc1ccc(S(=O)(=O)N2CCN(CC(O)c3ccccc3)CC2)cc1C (configuration not stated)	?	-24	-22%	-48%[46.1 µM]	-17%
COc1ccc(-c2csc3ncnc(NCCCO)c23)cc1	8%[46.1 µM]	-68*	?	?	?
COC(=O)C1=C(c2ccc(Cl)c(C(F)(F)F)c2)C[C@@H]2CC[C@H]1N2C(=O)NCCOc1ccccc1Cl	.	.	10µM*	.	?
CC(Oc1ccccc1)C(=O)N/N=C/c1ccccn1 (configuration not stated)	7%	25	17%	11%	-23%
Cc1nn2c(=O)cc(COC(=O)c3ccc(NC(=O)COc4ccc(Cl)cc4)cc3)nc2s1	?	-84*	.	.	16µM*
COc1ccc(S(=O)(=O)N2CCN(Cc3nc4ccc(C)cc4o3)CC2)cc1OC	-2%[46.1 µM]	-14	.	.	-23%
Cc1ccc(-n2ncc3c(N4CCCCC4)ncnc32)cc1	?	-101*	.	.	?
CCc1ccccc1NC(=O)c1ccc(Cn2nc(N3CCN(c4ccccc4)CC3)ccc2=O)o1	-9%[46.1 µM]	-75*	.	.	?
C=CCN1C(=O)[C@@]2(CC(C)=C[C@@H](COc3ccccc3)O2)c2ccccc21	.	.	.	2%[14.2 µM]	.
COCCCC/C(=N\OCCN)c1ccc(C(F)(F)F)cc1	6.5µM*	19	16µM*!	10µM*	-21%
Cc1ccc(C)c(S(=O)(=O)N2CCN(C(=O)CN3C(=O)C4CC=CCC4C3=O)CC2)c1 (configuration not stated)	-9%	-10	-16%	-1%	-15%
O=C(c1cnccn1)N1CCC2(CC1)CN(c1ccccc1)C2	.	.	.	.	-3%
COc1ccccc1CNc1nc(NCc2ccccc2OC)c2sccc2n1	.	-91*	.	.	22µM*
SMILES	LASV entry inh	HCMV inh	HCV inhibitor	MARV entry inh	FMDV inh
CCCCCn1c(CN2CCN(Cc3ccccc3)CC2)nc2c1c(=O)[nH]c(=O)n2C	4%	-69*	-2%	11%	0%
CCOc1ccc(CCNC(=O)c2cc3ccccn3n2)cc1OCC	.	10	13µM*	.	?
COc1ccccc1CNc1nc(NCc2ccccc2SC)c2sccc2n1	.	-77*	.	.	?
Cc1ccccc1C1c2[nH]c3ccccc3c2C[C@H]2C(=O)N(c3ccccc3C(=O)NCCCN3CCOCC3)C(=O)N12 (some centres not stated)	.	-1	1.1µM*	.	-23%
O=C(CN1CCCCC1)NCC(=O)Nc1ccc(Br)cc1C(=O)c1ccccc1	?	13	11µM*	?	-23%
O=c1cc(-c2ccc(O)cc2)oc2ccc(O)cc12	?	84	32µM*	-17%[46.1 µM]	27%
Cc1ccc(O)c(NC(=O)c2ccc(Br)c(S(=O)(=O)N3CCCCC3)c2)c1	?	-73*	.	.	0%
CCCCCn1c(=O)[nH]c2cc(C(=O)NCc3ccc(F)cc3)ccc2c1=O	2%[46.1 µM]	4	.	5%[46.1 µM]	-16%
Cc1nc(Nc2cccc(Cl)c2)c2oc3ccccc3c2n1	?	-3	-27%	?	-25%
O=C(NC1CCCC1)C(c1ccncc1)N(Cc1ccco1)C(=O)c1ccc(-c2ccccc2)[nH]1 (configuration not stated)	.	69	-23%	10µM*	13%
CN(CC(=O)Nc1ccccc1Cl)C(=O)c1cccc(S(=O)(=O)N2CCN(c3ccc(F)cc3)CC2)c1	.	-80*	5.6µM*	.	-16%
C[C@@]1(C(=O)O)NCCc2cc(O)c(O)cc21	.	.	.	.	4%
Cc1cc(C)cc(N(C(=O)CCC(=O)Nc2cc(C)on2)C(C(=O)NC2CCCC2)c2ccco2)c1 (configuration not stated)	?	-37	?	11µM*	-23%
COc1cc(OC)c(OC)cc1/C=C/C(=O)c1ccc(NS(=O)(=O)c2ccc(C)cc2)cc1	?	-78*	?	?	-13%
Cc1cccc(COc2ncnc3nc[nH]c23)c1	?	4	4µM*	-2%	-4%
O=C(CCS(=O)(=O)c1ccccc1)N(CCCN1CCOCC1)c1nc2c(F)cccc2s1	?	?	?	?	40µM*
COc1ccc2[nH]c(=O)c(CN(Cc3ccccc3)Cc3nnnn3CC3CCCO3)cc2c1 (configuration not stated)	-4%	-12	-1%	-2%	.
Cc1ccc(C)c(NCCCCCCCC(=O)O)c1	.	-16	.	.	-10%
Cc1ccc2nsnc2c1-n1c(C)nc2ccccc2c1=O	11%	-9	?	-11%	-1%
N#Cc1ccc(OCC(O)CN2CCN(CC(O)COc3ccc(C#N)cc3)CC2)cc1 (configuration not stated)	-23%	5	19%	?	?
Cc1cc(NC(=O)c2cc(-c3ccc(Cl)cc3)on2)nn1Cc1ccc(Cl)cc1	18%[46.1 µM]	-37	.	?	?
CCC1C/C(=C/c2ccco2)C(=O)/C(=C/c2ccco2)C1 (configuration not stated)	-27%	.	?	-40%	.
CCOC(=O)N1CCN(C(=O)c2ccc3c(c2)NC(=O)/C(=C\c2ccc(OC)c(OC)c2)S3)CC1	.	?	10%	.	-28%
CC(=O)c1c(C)[nH]c(C(=O)NNC(=O)COc2cc(C)cc(C)c2)c1C	6%	-15	-34%	-13%	25%
Cc1cccc(C(=O)NCC(=O)N2CC=C(c3ccccc3)CC2)c1	.	12	5.6µM*	.	1%
CCC(SC1=Nc2ccccc2C2=NC(CC(C)C)C(=O)N12)C(=O)Nc1ccc2c(c1)OCO2 (configuration not stated)	16%	20	8.9µM*!	?	33%
Cc1ccc(NC(=O)C2COc3ccccc3O2)cc1C (configuration not stated)	3%	.	10%	4%	29%
COc1cccc(C(=O)C2CCCN(Cc3ccc(OC)c(Cn4cncn4)c3)C2)c1 (configuration not stated)	-15%	0	?	?	-23%
CCCCNC(=O)C[C@@H]1C[C@@]2(C(=O)OC)CCCCC=C2N(Cc2ccccc2)C1=O	.	8	.	.	-7%
CC(=O)c1ccc(C(=O)N2CCc3c(cnc(C)c3CNC(=O)c3ccc4c(c3)OCO4)C2)s1	.	.	.	.	-7%
